Test [1] is described as follows: qHTS of pediatric cancer cell lines to identify multiple opportunities for drug repurposing: Primary screen for NB-EBc1 cells (AID 1347095). Further: potency means the concentration at half of the fitted maximal effect. Conditions: NB-EBc1 neuroblastoma viability, CellTiter-Glo luminescence, 48 h; series mostly up to 46 µM. In short, it runs like this: (§1)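 Primary screen of approved and investigational compounds on cells in growth media at 37 degrees C, 5% CO2. MIPE set at 11-point and NPC set at 8-point dilutions; viability scored by ATP-based luminescence at 48 hours.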

The nature of test [2]: qHTS of pediatric cancer cell lines to identify multiple opportunities for drug repurposing: Primary screen for Saos-2 cells (AID 1347097). Further: nearly all actives have a fitted effect of over 40% in size. Further: potency means the concentration at half of the fitted maximal effect. Conditions: Saos-2 viability, CellTiter-Glo ATP luminescence, 48 h; series mostly up to 46 µM. In short, it runs like this:
as §1
In general terms: qHTS replaces the single test concentration by a dilution series.

A short description of test [3]: qHTS of pediatric cancer cell lines to identify multiple opportunities for drug repurposing: Primary screen for SK-N-SH cells (AID 1347098). Further: nearly all actives have a fitted effect of over 65% in size. Further: potency means the concentration at half of the fitted maximal effect. Conditions: SK-N-SH viability, CellTiter-Glo luminescence, 48 h; series mostly up to 57 µM. In short, it runs like this: (§2)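 Cells (500-1,000/well) rested 5 h, then received compounds for 48 h; metabolically active cells were measured by CellTiter-Glo luminescence. Final concentrations spanned up to 46 µM (MIPE, 11-point) or 0.59 nM-46 µM (NPC, 8-point) in primary screens, 11-point in follow-ups.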

Test [4] is described as follows: qHTS of pediatric cancer cell lines to identify multiple opportunities for drug repurposing: Primary screen for NB1643 cells (AID 1347099). Further: nearly all actives have a fitted effect of over 50% in size. Further: potency means the concentration at half of the fitted maximal effect. As to conditions: NB1643 neuroblastoma viability, CellTiter-Glo luminescence, 48 h; series mostly up to 46 µM. The procedure, abridged:
as §1

A short description of test [5]: qHTS of pediatric cancer cell lines to identify multiple opportunities for drug repurposing: Primary screen for LAN-5 cells (AID 1347100). Further: potency means the concentration at half of the fitted maximal effect. Conditions: LAN-5 neuroblastoma viability, CellTiter-Glo luminescence, 48 h; series mostly up to 46 µM. The procedure, abridged: (§3)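 Cells (500-1,000/well) in growth media were settled 5 h at 37 degrees C, then given compounds for 48 h. Viability was read as CellTiter-Glo luminescence. Primary runs used MIPE at 11 points (0.78 nM-46 µM) and NPC at 8 points (0.59 nM-46 µM); follow-ups used 11 points.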

The nature of test [6]: qHTS of pediatric cancer cell lines to identify multiple opportunities for drug repurposing: Primary screen for Rh18 cells (AID 1347102). Further: nearly all actives have a fitted effect of over 65% in size. Further: potency means the concentration at half of the fitted maximal effect. As to conditions: Rh18 rhabdomyosarcoma viability, CellTiter-Glo luminescence, 48 h; series mostly up to 46 µM. The procedure, abridged: as §3
Test [7] in a line: qHTS of pediatric cancer cell lines to identify multiple opportunities for drug repurposing: Primary screen for OHS-50 cells (AID 1347103). Further: nearly all actives have a fitted effect of over 40% in size. Further: potency means the concentration at half of the fitted maximal effect. As to conditions: OHS-50 osteosarcoma viability, CellTiter-Glo luminescence, 48 h; series mostly up to 57.3 µM. The procedure, abridged: as §2
Test [8] is described as follows: qHTS of pediatric cancer cell lines to identify multiple opportunities for drug repurposing: Primary screen for RD cells (AID 1347104). Further: nearly all actives have a fitted effect of over 55% in size. Further: potency means the concentration at half of the fitted maximal effect. Conditions: RD rhabdomyosarcoma viability, CellTiter-Glo luminescence, 48 h; series mostly up to 46 µM. The procedure, abridged: as §1
The nature of test [9]: qHTS of pediatric cancer cell lines to identify multiple opportunities for drug repurposing: Primary screen for MG 63 (6-TG R) cells (AID 1347105). Further: nearly all actives have a fitted effect of over 50% in size. Further: potency means the concentration at half of the fitted maximal effect. As to conditions: MG 63 (6-TG R) viability, CellTiter-Glo, 48 h; series mostly up to 46 µM. In short, it runs like this:
as §1

Test [10] can be described thus: qHTS of pediatric cancer cell lines to identify multiple opportunities for drug repurposing: Primary screen for control Hh wild type fibroblast cells (AID 1347106). Further: nearly all actives have a fitted effect of over 55% in size. Further: potency means the concentration at half of the fitted maximal effect. Conditions: Hh wild-type fibroblast viability, CellTiter-Glo luminescence, 48 h; series mostly up to 46 µM. In short, it runs like this: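 Viability after 48 h compound treatment at 37C, 500-1,000 cells/well, read as ATP luminescence with CellTiter-Glo. Primary screens used 11-point (MIPE, 0.78 nM-46 µM) or 8-point (NPC, 0.59 nM-46 µM) final concentrations; follow-up screens used 11-point dilutions.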

Test [11] can be described thus: qHTS of pediatric cancer cell lines to identify multiple opportunities for drug repurposing: Primary screen for Rh30 cells (AID 1347107). Further: nearly all actives have a fitted effect of over 75% in size. As to conditions: Rh30 rhabdomyosarcoma viability, CellTiter-Glo luminescence, 48 h; series mostly up to 46 µM. The procedure, abridged:
as §3

Test [12] can be described thus: qHTS of pediatric cancer cell lines to identify multiple opportunities for drug repurposing: Primary screen for Rh41 cells (AID 1347108). Further: nearly all actives have a fitted effect of over 70% in size. Further: potency means the concentration at half of the fitted maximal effect. As to conditions: Rh41 rhabdomyosarcoma viability, CellTiter-Glo luminescence, 48 h; series mostly up to 46 µM. In short, it runs like this:
as §1

Test [13] can be described thus: qHTS of pediatric cancer cell lines to identify multiple opportunities for drug repurposing: Primary screen for BT-12 cells (AID 1347101). Further: nearly all actives have a fitted effect of over 25% in size. Further: potency means the concentration at half of the fitted maximal effect. Conditions: BT-12 viability, CellTiter-Glo luminescence, 48 h; series mostly up to 57.3 µM. The procedure, abridged: as §2
The nature of test [14]: qHTS of pediatric cancer cell lines to identify multiple opportunities for drug repurposing: Confirmatory screen for NB1643 cells (AID 1347109). Further: potency means the concentration at half of the fitted maximal effect; nearly all actives have a fitted effect of over 45% in size. As to conditions: NB1643 neuroblastoma cell viability; series mostly up to 45.9 µM. In short, it runs like this: as §3
Test [15] in a line: qHTS of pediatric cancer cell lines to identify multiple opportunities for drug repurposing: Confirmatory screen for A673 cells (AID 1347110).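 Further: potency means the concentration at half of the fitted maximal effect; cells exposed to compound for 48 h before the viability read; nearly all actives have a fitted effect of over 65% in size.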 Conditions: A673 Ewing sarcoma cell viability; series mostly up to 45.9 µM. The procedure, abridged:
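Forty-eight-hour viability assay. Follow-up compounds ran at 11-point dilutions; positive control bortezomib at 2.3 uM final, neutral control DMSO.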

Test [16] is described as follows: qHTS of pediatric cancer cell lines to identify multiple opportunities for drug repurposing: Confirmatory screen for SK-N-MC cells (AID 1347111).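 Further: potency means the concentration at half of the fitted maximal effect; cells exposed to compound for 48 h before the readout; nearly all actives have a fitted effect of over 70% in size.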 As to conditions: SK-N-MC cell viability; series mostly up to 45.9 µM. The procedure, abridged:
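Metabolically active cells were quantified by ATP-dependent luminescence (CellTiter-Glo, 15 min at room temperature) following 48 h treatment. Cells had been plated at 500-1,000 per well and settled for 5 h beforehand.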

Test [17] can be described thus: qHTS of pediatric cancer cell lines to identify multiple opportunities for drug repurposing: Confirmatory screen for DAOY cells (AID 1347114). Further: nearly all actives have a fitted effect of over 65% in size. Further: potency means the concentration at half of the fitted maximal effect. Conditions: DAOY medulloblastoma cells viability, cytotoxicity qHTS; series mostly up to 45.9 µM. In short, it runs like this: (§4)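 Viability measured as metabolically active cells via CellTiter-Glo luminescence following 48 hours of compound exposure, 11-point dilutions in confirmatory testing. 500-1,000 cells/well plated 5 hours before dosing; controls were DMSO and 2.3 µM bortezomib.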

The nature of test [18]: qHTS of pediatric cancer cell lines to identify multiple opportunities for drug repurposing: Confirmatory screen for SJ-GBM2 cells (AID 1347116). Further: potency means the concentration at half of the fitted maximal effect; nearly all actives have a fitted effect of over 60% in size. Conditions: SJ-GBM2 glioblastoma cells, viability; series mostly up to 45.9 µM. The procedure, abridged: as §4
Test [19] is described as follows: qHTS of pediatric cancer cell lines to identify multiple opportunities for drug repurposing: Confirmatory screen for LAN-5 cells (AID 1347113). As to conditions: LAN-5 neuroblastoma cell viability; series mostly up to 45.9 µM. In short, it runs like this: as §3

Drawing on PubChem BioAssay (NCATS), this text covers Potency for 5 compounds.

Several values for one entry are separate records, joined by “and”; a condition that tells them apart may be missing. Identical values can stand only once. Inconclusive results are not listed. Activity calls are given as the source filed them. The call rests on the fitted dose curve; in most records, active means well fitted curve in the direction sought with a large enough effect; inconclusive means small, poorly fitted or top-dose-only effect, or another doubt; inactive means no such curve, though single readings can be large; an effect the other way counts as inactive or inconclusive.

Regarding `COc1cccc(N(C)C(=S)Oc2ccc3c(c2)CCCC3)n1`, the Potency result in test [1], in test [2], in test [3], in [4], in test [5] and in test [6] was “inactive” in each case. Also, the Potency entry in test [8], in test [9], in test [10], in test [11] and in test [12] was “inactive” in each case. Moreover, the Potency in test [7] was 24.3 µM (active).
On to `Cc1onc(-c2ccccc2Cl)c1C(=O)N[C@@H]1C(=O)N2[C@@H]1SC(C)(C)[C@@H]2C(=O)O`, for which the Potency entry in test [1], in test [2], in test [3], in [4], in test [5] and in test [13] was “inactive” throughout. The Potency result in test [6], in test [7], in [8], in test [9], in test [10] and in test [11] was “inactive” in each case. Further, in [12], the Potency entry was “inactive”.
Consider `COc1cc2nc(N3CCCN(C)CC3)nc(NC3CCN(Cc4ccccc4)CC3)c2cc1OC`, for which the Potency in [1] was 23.5 µM (active); in [2], 7.43 µM (active); in [3], 9.61 µM (active); in test [4], 9.35 µM (active); in test [5], 8.33 µM (active); in test [13], 10.9 µM (active). Besides, the Potency in test [6] is 9.35 µM (active); in [7], 8.63 µM (active); in [8], 8.33 µM (active); in [9], 9.35 µM (active); in test [10], 16.6 µM (active); in test [12] it was 18.7 µM (active). Further, the Potency in [14] was 20.8 µM (active); in [15], 7.37 µM (active); in test [16], 3.69 µM (active); in test [18], 0.928 µM (active). Besides, the Potency entry in [17] was “inactive”.
Consider `COc1cc([C@@H]2c3cc4c(cc3[C@H](O)[C@H]3COC(=O)[C@H]23)OCO4)cc(OC)c1OC`, for which the Potency in test [1] was 8.4 nM (active) and 1 nM (active); in [2] it was 33.5 nM (active) and 2.64 µM (active); in test [4] it was 0.0596 µM (active); in test [5] it was 7.5 nM (active) and 1 nM (active); in test [13], 55 nM (active) and 1.9 nM (active); in [7] it was 30.9 nM (active) and 1 nM (active). In addition, the Potency is 0.0329 µM (active) in [14]; 0.104 µM (active) in [15]; 0.0329 µM (active) in test [16]; 0.0827 µM (active) in [19]; 0.0147 µM (active) in test [17]. Besides, the Potency entry in [3], in test [6], in [8], in test [9], in test [10] and in test [11] was “inactive” throughout. Further, the Potency result in [12] is “inactive”.
Consider `CC(=O)Oc1ccccc1C(=O)Nc1ncc([N+](=O)[O-])s1`, for which the Potency was 10.8 µM (active) and 15 µM (active) in [1]; 27 µM (active) in test [2]; 42.9 µM (active) and 21.1 µM (active) in test [4]; 27 µM (active) and 15 µM (active) in [5]; 39.5 µM (active) and 21.9 µM (active) in test [13]; 42.9 µM (active) in test [6]. Also, the Potency was 22.2 µM (active) in test [7]; 42.9 µM (active) and 23.7 µM (active) in [8]. Also, the Potency entry in [3], in [9] and in test [10] was “inactive” in each case.
